From PubChem BioAssay (NCATS)
Inconclusive results are not listed. A call without a number means that no potency is given here. Active and inactive are the calls of the source. Calls follow the shape of the dose curve; as a rule, active = well fitted curve in the direction sought with a large enough effect; inconclusive = small, poorly fitted or top-dose-only effect, or another doubt; inactive = no such curve, though single readings can be large; an effect the other way counts as inactive or inconclusive.

Assays:
[1] = qHTS for Inhibitors of Plasmodium falciparum (DD2) proliferation (AID 504314)
Summary of the method: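 P. falciparum Dd2 is grown in erythrocytes with test compound for 72 h at 37C under 5% CO2. Growth is scored by SYBR Green I fluorescence after detergent lysis, relative to artemisinin (0.29 uM) and DMSO controls.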

[2] = qHTS for Inhibitors of Plasmodium falciparum (GB4) proliferation (AID 504315); also: nearly all actives have a fitted effect of over 50% in size
Summary of the method: (§1)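 Parasite growth measured as SYBR Green DNA fluorescence (ex 485, em 535 nm) after overnight lysis following 72 h culture at 37 °C, 0.3% parasitemia, 2.5% hematocrit. Values normalized against DMSO and 0.29 uM artemisinin controls, with plate-stack correction.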

[3] = qHTS for Inhibitors of Plasmodium falciparum (7G8) proliferation (AID 504316); also: nearly all actives have a fitted effect of over 65% in size
Summary of the method: as §1

[4] = qHTS for Inhibitors of Plasmodium falciparum (HB3) proliferation (AID 504318); also: nearly all actives have a fitted effect of over 60% in size
Summary of the method: as §1

[5] = qHTS for Inhibitors of Plasmodium falciparum (CP250) proliferation (AID 504320)
Summary of the method: as §1
Potency is read from the fitted curve at half-maximal effect.

Row | Structure (SMILES) | Potency [1] | Potency [2] | Potency [3] | Potency [4] | Potency [5]
1 | COC/C=C/C1=CC2=CC(=O)C(C)(OC(=O)c3cnc4ccccc4n3)C(=O)C2=CN1C1CCCCC1 (stereo not given) | inactive | inactive | inactive | inactive | –
2 | COc1ccc(-c2nc3c(c4c2C[C@H](c2ccccc2)OC4)CN(C(=O)NCCc2c[nH]c4ccccc24)CC3)c(C)c1 | inactive | inactive | inactive | inactive | –
3 | COCCN1C(=O)N[C@@H](c2cccc(C(F)(F)F)c2)[C@@H](C(=O)OC)[C@H]1C | inactive | inactive | inactive | inactive | –
4 | CC1(OC(=O)c2ccc(Cl)nc2)C(=O)C=c2cc(-c3ccsc3)ncc2=C1OC(=O)C1CCCC1 (stereo not given) | inactive | inactive | inactive | inactive | inactive
5 | CC#CCN1c2ccccc2[C@]23C[C@@H](C(=O)OC)N(C(=O)COCc4ccccc4)C2=NC(C(=O)OC)=C(C(=O)OC)[C@H]13 | inactive | inactive | inactive | inactive | –
6 | CCCCC1=CC2=CC(=O)C(C)(OC(=O)CC)C(=O)C2=CN1c1cccc(C#N)c1 (stereo not given) | inactive | inactive | inactive | inactive | inactive
7 | CC1(OC(=O)CCc2ccccc2)C(=O)C=C2C=C3CCCN3C=C2C1=O (stereo not given) | inactive | inactive | inactive | inactive | inactive
8 | COC/C=C/C1=CC2=CC(=O)C(C)(OC(=O)c3cnc4ccccc4n3)C(=O)C2=CN1C1CC1 (stereo not given) | inactive | inactive | inactive | inactive | inactive
9 | CCN1C(=O)N[C@@H](CCc2ccccc2)C(C(=O)OC)=C1C | inactive | inactive | inactive | inactive | –
10 | C[C@H]1Cc2c(COc3ccccc3)nc3c(c2CO1)CN(C(=O)Nc1cccc(C#N)c1)CC3 | inactive | inactive | inactive | inactive | –
11 | COC(=O)CCC(=O)OC1(C)C(=O)C2=CN(CCc3ccccn3)C(c3ccc(OC)cc3)=CC2=C(Br)C1=O (stereo not given) | inactive | inactive | inactive | inactive | inactive
12 | COC(=O)N1C2=C(c3ccccc3[C@@H]1CC(=O)Nc1ccc3cc4ccccc4cc3c1)[C@@H]1C(=O)N(c3ccccc3)C(=O)[C@@H]1[C@H](C)C2 | inactive | 1510 nM (active) | 1900 nM (active) | 1690 nM (active) | –
13 | CCCCc1nc2c(c3c1C[C@H](C)OC3)CN(S(=O)(=O)c1ccc(C#N)cc1)CC2 | inactive | inactive | inactive | inactive | inactive
14 | CCN(CC)CCCN1C=C2C(=O)C(C)(OC(=O)C3CCCC3)C(=O)C(c3ccccc3)=C2C=C1CCCC(=O)OC (stereo not given) | inactive | inactive | inactive | inactive | inactive
15 | COC(=O)C1=C(C(=O)OC)[C@@H]2N(C)c3ccc(OC)cc3[C@@]23C[C@@H](C(=O)OC)N(C(=O)COCc2ccccc2)C3=N1 | inactive | inactive | inactive | inactive | inactive
16 | CCOC(=O)CN1C(=O)N[C@@H](c2ccc(Br)cc2)C(C(=O)OC)=C1C | inactive | inactive | inactive | inactive | –
17 | COCCN1C(=O)N[C@@H](c2ccco2)C(C(=O)OC)=C1C | inactive | inactive | inactive | inactive | inactive
18 | CCN1C(=O)N[C@@H](c2cccc(C(F)(F)F)c2)[C@@H](C(=O)OC)[C@H]1C | inactive | inactive | inactive | inactive | –
19 | COC(=O)CCCC1=CC2=CC(=O)C(C)(OC(=O)c3cccs3)C(=O)C2=CN1c1ccc(CO)cc1 (stereo not given) | inactive | inactive | inactive | inactive | –
20 | CC(=O)c1ccc([C@@H]2C=C[C@H](O)[C@@H](CO)O2)cc1 | inactive | inactive | inactive | inactive | inactive

Row | Structure (SMILES) | Potency [1] | Potency [2] | Potency [3] | Potency [4] | Potency [5]
21 | COC(=O)CCC(=O)OC1(C)C(=O)C2=CN(C3CC3)C(c3ccc(OC)cc3)=CC2=C(Br)C1=O (stereo not given) | inactive | inactive | inactive | inactive | inactive
22 | CC1(OC(=O)c2cnc3ccccc3n2)C(=O)C=C2C=C3CCCN3C=C2C1=O (stereo not given) | inactive | inactive | inactive | inactive | –
23 | CC[C@@H](C)CN1C(=O)N[C@@H](c2ccccc2)C(C(=O)OC)=C1C | inactive | inactive | inactive | inactive | –
24 | CCN1C(=O)NC(c2ccco2)C(C(=O)OC)=C1C (stereo not given) | inactive | inactive | inactive | inactive | inactive
25 | CC(C)OCCCN1C=C2C(=O)C(C)(OC(=O)CCc3ccccc3)C(=O)C=C2C=C1c1ccc(C#N)cc1 (stereo not given) | inactive | inactive | inactive | inactive | inactive
26 | COC(=O)CCCC1=CC2=C(c3ccccc3)C(=O)C(C)(OC(=O)C3CCCC3)C(=O)C2=CN1CCc1ccccn1 (stereo not given) | inactive | inactive | inactive | inactive | inactive
27 | COC(=O)C1=C(C)N(Cc2ccccc2)C(=O)N[C@H]1c1ccco1 | inactive | inactive | inactive | inactive | inactive
28 | COC/C=C/C1=CC2=CC(=O)C(C)(OC(=O)c3cnc4ccccc4n3)C(=O)C2=CN1CCc1ccccn1 (stereo not given) | inactive | inactive | inactive | inactive | inactive
29 | CCOC(=O)CN1C(=O)N[C@@H](c2ccco2)C(C(=O)OC)=C1C | inactive | inactive | inactive | inactive | inactive
30 | COC/C=C/C1=CC2=CC(=O)C(C)(OC(=O)c3cnc4ccccc4n3)C(=O)C2=CN1c1ccccc1 (stereo not given) | inactive | inactive | inactive | inactive | –
31 | Cc1ccc(S(=O)(=O)N[C@@H]2COC(=O)[C@@H](C)COC(=O)CC=C[C@H]2C)cc1 | inactive | inactive | inactive | inactive | –
32 | C=C(C(C)=O)C(O)C=Cc1ccco1 (stereo not given) | inactive | inactive | inactive | inactive | –
33 | COC(=O)CCCC1=CC2=CC(=O)C(C)(OC(=O)c3cccs3)C(=O)C2=CN1C(CO)CO (stereo not given) | inactive | inactive | inactive | inactive | inactive
34 | COc1cccc(CC(=O)N2CCc3nc(-c4ccccc4)c4c(c3C2)CO[C@@H](C)C4)c1 | inactive | inactive | inactive | inactive | inactive
35 | CCOC(=O)CCCNC(=O)N1CCc2nc(-c3ccccc3)c3c(c2C1)CO[C@@H](C)C3 | inactive | inactive | inactive | inactive | inactive
36 | COC(=O)C1=C(C(=O)OC)[C@@H]2N(C)c3ccccc3[C@@]23C[C@@H](C(=O)OC)N=C3N1 | inactive | inactive | inactive | inactive | inactive
37 | C[C@H]1Cc2c(-c3ccccc3)nc3c(c2CO1)CN(C(=O)C1CC1)CC3 | inactive | inactive | inactive | inactive | inactive
38 | COC(=O)C1=C(C(=O)OC)[C@@H]2N(C)c3ccccc3[C@@]23C[C@@H](C(=O)OC)N(C(=O)C2CCC2)C3=N1 | inactive | inactive | inactive | inactive | inactive
39 | C=CC1=C2C=C(C3CC3)N(CCCN(CC)CC)C=C2C(=O)C(C)(OC(=O)c2ccco2)C1=O (stereo not given) | inactive | inactive | inactive | inactive | inactive
40 | COc1ccc(C2=CC3=C(Br)C(=O)C(C)(OC(=O)c4ccco4)C(=O)C3=CO2)cc1 (stereo not given) | inactive | inactive | inactive | inactive | inactive

Row | Structure (SMILES) | Potency [1] | Potency [2] | Potency [3] | Potency [4] | Potency [5]
41 | C[C@H]1Cc2c(-c3ccccc3)nc3c(c2CO1)CN(S(=O)(=O)c1ccc(C#N)cc1)CC3 | inactive | inactive | inactive | inactive | inactive
42 | CCN1C(=O)N[C@@H](CCc2ccccc2)C(C(C)=O)=C1C | inactive | inactive | inactive | inactive | inactive
43 | COC(=O)N[C@H](C(C(=O)OC)=C(C)NCc1ccccc1)c1cccc(F)c1 | inactive | inactive | inactive | inactive | inactive
44 | COC/C=C/C1=CC2=CC(=O)C(C)(OC(=O)c3cnc4ccccc4n3)C(=O)C2=CN1c1ccc(CO)cc1 (stereo not given) | inactive | inactive | inactive | inactive | inactive
45 | COC(=O)N[C@H](CC(C)=O)c1ccc(Cl)cc1 | inactive | inactive | inactive | inactive | inactive
46 | COC(=O)C1=C(C(=O)OC)[C@@H]2N(C)c3ccccc3[C@@]23C[C@@H](CO)N(C(=O)C2CCC2)C3=N1 | inactive | inactive | inactive | inactive | inactive
47 | FC(F)(F)c1cc(NC(=S)NC23CC4CC(CC(C4)C2)C3)cc(C(F)(F)F)c1 | 753 nM (active) | 1070 nM (active) | 601 nM (active) | 478 nM (active) | 849 nM (active)
48 | COC(=O)C1=C(C(=O)OC)[C@@H]2N(C)c3ccccc3[C@@]23C[C@@H](C(=O)OC)N(C(=O)CC(C)C)C3=N1 | inactive | inactive | inactive | inactive | inactive
49 | CCCCc1nc2c(c3c1C[C@H](C)OC3)CN(C(=O)COC)CC2 | inactive | inactive | inactive | inactive | inactive
50 | CCCCC1=CC2=CC(=O)C(C)(OC(=O)CC)C(=O)C2=CN1C(CO)CO (stereo not given) | inactive | inactive | inactive | inactive | inactive
51 | CCCCC1=CC2=CC(=O)C(C)(OC(=O)CC)C(=O)C2=CN1CCN1CCOCC1 (stereo not given) | inactive | inactive | inactive | inactive | inactive
52 | COC(=O)C1=C(C)N(CC2CC2)C(=O)N[C@H]1c1ccccc1 | inactive | inactive | inactive | inactive | inactive
53 | CCOC(=O)NN=C1C[C@@H](O)[C@@H](O)[C@@H]2[C@H]3C(=O)N([C@@H](C)c4ccccc4)C(=O)[C@@H]3CC[C@@H]12 | inactive | inactive | inactive | inactive | inactive
54 | CCN(CC)CCCN1C=C2C(=O)C(C)(OC(=O)CCC(=O)OC)C(=O)C=C2C=C1C1CC1 (stereo not given) | inactive | inactive | inactive | inactive | inactive
55 | COC(=O)[C@H](Cc1ccccc1)NC(=O)O[C@@H]1C(=O)c2cc(OC)ccc2O[C@H]1c1cccc(OC)c1 | inactive | inactive | inactive | inactive | inactive
56 | COC(=O)CCC(=O)OC1(C)C(=O)C2=CN(Cc3ccc4c(c3)OCO4)C(c3ccc(OC)cc3)=CC2=C(Br)C1=O (stereo not given) | inactive | inactive | inactive | inactive | inactive
57 | CC1(OC(=O)CCc2ccccc2)C(=O)C=C2C=C(c3ccc(C#N)cc3)N(CCc3ccccn3)C=C2C1=O (stereo not given) | inactive | inactive | inactive | inactive | inactive
58 | COC(=O)C1=C(C(=O)OC)[C@@H]2N(C)c3ccccc3[C@@]23C[C@@H](C(=O)OC)N(C(C)=O)C3=N1 | inactive | inactive | inactive | inactive | inactive
59 | CC1(OC(=O)C2CCCC2)C(=O)C=C2C=C(c3ccsc3)N(CCCCO)C=C2C1=O (stereo not given) | inactive | inactive | inactive | inactive | inactive
60 | C=CCN1c2ccccc2[C@]23C[C@@H](C(=O)OC)N(C(=O)c4ccco4)C2=NC(C(=O)OC)=C(C(=O)OC)[C@H]13 | inactive | inactive | inactive | inactive | inactive
